Source: PubChem
Pf Dd2 growth: P. falciparum Dd2 growth inhibition; SYBR Green, 72 h; hits give low values; activity change, % at 10 µM; 2.3% of 94,000 active; AID 1159554; in the data active means activity change below about -80%; inconclusive means no clear call, values can overlap the other calls
T cruzi growth-1: inhibitors of T. cruzi proliferation; T. cruzi beta-gal in NIH3T3, GalScreen luminescence, 90 h; 5.9% of 77,000 active; inhibition, % at 8.34 µM; AID 624255;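 active means mean inhibition above about 93%, with at least 55% of replicates each passing it, limit read from the data, passing the limit was not always enough; inconclusive means only one of those two conditions holds; inactive means neither condition holds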
C diff HTS: C. difficile growth inhibition | Clostridium difficile clinical isolate growth, OD600, 24 h; hits give low values | growth activity, negative = inhibition, % at 16 µg/mL (by protocol) | 0.25% of 86,000 active | AID 1259249;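 active means mean growth activity at or below -80% and every replicate also at or below -80%; inconclusive means mean at or below -80% but some replicate above -80%; inactive means mean growth activity above -80%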;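 further: 0% = DMSO wells and -100% = levofloxacin 16 µg/mL wells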
T cruzi growth-2: blocks T. cruzi growth in NIH3T3 host cells; shares compounds with T cruzi growth-1; 72% of 5,600 active; AID 651739; inhibition, % at 8.35 µM; T. cruzi beta-gal in NIH3T3, GalScreen luminescence, 90 h;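 active means mean replicate inhibition above about 95% and at least 55% of replicates individually reaching it, limit read from the data; inconclusive means only one of the two criteria is met; inactive means neither criterion is met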
T cruzi growth-3: blocks T. cruzi growth in NIH3T3 host cells; shares compounds with T cruzi growth-1; T. cruzi beta-gal in NIH3T3, GalScreen luminescence, 90 h; inhibition, % at 2.09 µM; 21% of 5,600 active; AID 651740;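 active means mean inhibition above about 95%, with at least 55% of replicates also reaching it, limit read from the data; inconclusive means meets just one of the two conditions; inactive means meets neither condition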;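 further: plate controls were neutral control median for no effect and positive control median for full effect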
NIH3T3 tox: NIH/3T3 (mouse) viability loss. shares compounds with T cruzi growth-1. NIH/3T3 viability, CellTiter-Glo ATP luminescence, 90 h. cytotoxicity (signal decrease), % at 8.35 µM. 14% of 5,600 active;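 active means mean signal decrease across replicates above about 35% based on untreated-well scatter, with enough replicates individually passing, limit read from the data; inconclusive means no rule stated though some were filed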;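 further: 0% = median of neutral control wells and 100% = median of positive control wells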
3T3 cytotox 2: cytotoxicity in mouse NIH/3T3 fibroblasts; shares compounds with T cruzi growth-1; NIH/3T3 viability, CellTiter-Glo ATP luminescence, 90 h; inhibition, % at 24.9 µM; 56% of 5,600 active; AID 651744;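 active means mean loss of cell viability signal at or above a set limit, and enough replicates individually reaching it; inconclusive means meets only the mean limit or only the replicate share; inactive means meets neither condition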;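 further: 0% = median of neutral control wells and 100% = median of positive control wells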
Starred values were filed as active, the others as inactive; ? = inconclusive; . = not tested or not shown. Shown are actives, neighbours in structure and some others; about 6.8% of the full set was active somewhere.

SMILES	Pf Dd2 growth	T cruzi growth-1	C diff HTS	T cruzi growth-2	T cruzi growth-3	NIH3T3 tox	3T3 cytotox 2
C[C@@H]1CN([C@H](C)CO)C(=O)c2cccc(NC(=O)c3ccncc3)c2O[C@H]1CN(C)S(=O)(=O)c1ccc(Cl)cc1	19	-4	-2	.	.	.	.
CC(C)NC(=O)N(C)C[C@@H]1Oc2ncc(-c3ccc(C(=O)N(C)C)cc3)cc2C(=O)N([C@@H](C)CO)C[C@@H]1C	18	39	-9	.	.	.	.
COCC#Cc1ccc([C@H]2[C@H]3CN(C(=O)c4ccncc4)CC(=O)N3[C@H]2CO)cc1	42	.	-1	.	.	.	.
Cc1ccc(-c2ccc([C@@H]3[C@H]4CN(C(=O)Nc5ccccc5)CCCCN4[C@H]3CO)cc2)cc1	7	?	61	?	95	33	103*
C[C@H](CO)N1C[C@H](C)[C@@H](CN(C)S(=O)(=O)c2cccc(F)c2)Oc2ncc(C#CC3CC3)cc2C1=O	-56	-88	.	.	.	.	.
C[C@H](CO)N1C[C@H](C)[C@H](CN(C)C(=O)Nc2ccc(F)cc2)OCCCC[C@H](C)Oc2ccc(NS(=O)(=O)c3cccs3)cc2C1=O	-43	59	1	.	.	.	.
C[C@@H]1CN([C@@H](C)CO)C(=O)c2cc(C#CCc3ccccc3)cnc2O[C@H]1CN(C)CC1CCOCC1	-53	-23	-2	.	.	.	.
Cc1ccc(S(=O)(=O)N(C)C[C@@H]2Oc3cc(C4=CCCC4)ccc3S(=O)(=O)N([C@@H](C)CO)C[C@H]2C)cc1	-61	.	2	.	.	.	.
COCC(=O)Nc1ccc2c(c1)OC[C@H](C)N(Cc1ccccc1)C[C@@H](C)[C@H](OC)CN(C)C2=O	2	3	5	.	.	.	.
C[C@H](CO)N1C[C@H](C)[C@@H](CN(C)Cc2cccnc2)Oc2cc(C#CCN(C)C)ccc2S1(=O)=O	-49	104*	1	103*	104*	23	21
COc1cccc(S(=O)(=O)N2CC[C@H]3[C@H](CO)Nc4ccc(C#Cc5cccnc5)cc4[C@H]32)c1	-36	.	2	.	.	.	.
C[C@@H]1CN([C@H](C)CO)C(=O)c2cccc(NC(=O)Nc3ccc(C(F)(F)F)cc3)c2O[C@@H]1CN(C)S(=O)(=O)c1ccc(Cl)cc1	-37	108*	.	103*	107*	34	105*
Cc1ccc(-c2ccc3c(c2)O[C@@H](CN(C)Cc2cncnc2)[C@H](C)CN([C@H](C)CO)S3(=O)=O)cc1	-2	.	0	.	.	.	.
COc1ccc(CN(C)C[C@@H]2Oc3c(NS(=O)(=O)c4ccc(Cl)cc4)cccc3C(=O)N([C@H](C)CO)C[C@@H]2C)cc1	-3	58	4	.	.	.	.
C[C@@H]1CN([C@@H](C)CO)S(=O)(=O)c2ccc(C#CC3CC3)cc2O[C@H]1CN(C)CC1CCOCC1	-36	109*	1	90	77	65*	89*
COc1ccc(NC(=O)Nc2ccc3c(c2)C(=O)N([C@@H](C)CO)C[C@@H](C)[C@H](CN(C)Cc2ccncc2)OCCCC[C@@H](C)O3)cc1	4	42	1	.	.	.	.
O=C(Nc1ccc2c(c1)[C@H]1C[C@H](CC(=O)N3CCOCC3)O[C@@H](CO)[C@H]1O2)NC1CCCCC1	9	17	.	.	.	.	.
C[C@H](O)C#Cc1ccc2c(c1)O[C@@H](CN(C)Cc1ccncc1)[C@H](C)CN([C@H](C)CO)S2(=O)=O	-42	113*	1	100*	73	30	39*
COc1cccc(NC(=O)N(C)C[C@@H]2Oc3cc(/C=C/c4ccccc4)ccc3S(=O)(=O)N([C@@H](C)CO)C[C@@H]2C)c1	-77	.	-9	.	.	.	.
C[C@@H]1CCCCO[C@H](CN(C)C(=O)Nc2ccc3c(c2)OCO3)[C@@H](C)CN([C@H](C)CO)C(=O)c2cc(NC(=O)NC3CCCCC3)ccc2O1	-45	9	4	.	.	.	.
O=S(=O)(NC[C@@H]1CC[C@@H]2[C@@H](CN2Cc2ccccc2C(F)(F)F)O1)c1ccccc1	30	.	-5	.	.	.	.
CC(C)NC(=O)N(C)C[C@@H]1OCCCC[C@H](C)Oc2ccc(NC(=O)C3CCCCC3)cc2C(=O)N([C@@H](C)CO)C[C@@H]1C	-53	22	0	.	.	.	.
Cc1ccc(S(=O)(=O)N(C)C[C@H]2OCCCC[C@@H](C)Oc3ccc(NS(=O)(=O)c4cccs4)cc3C(=O)N([C@H](C)CO)C[C@H]2C)cc1	-69	?	.	90	31	-29	-39
CC(C)NC(=O)N(C)C[C@H]1Oc2cc(C#C[C@H](C)O)ccc2S(=O)(=O)N([C@H](C)CO)C[C@@H]1C	44	.	-4	.	.	.	.
C[C@H](CO)N1C[C@H](C)[C@@H](CN(C)C(=O)NC2CCCCC2)Oc2c(NC(=O)CCCCCC(=O)Nc3ccccc3N)cccc2C1=O	-24	.	0	.	.	.	.
SMILES	Pf Dd2 growth	T cruzi growth-1	C diff HTS	T cruzi growth-2	T cruzi growth-3	NIH3T3 tox	3T3 cytotox 2
CC(=O)N(C)C[C@@H]1Oc2cc(C#Cc3ccccn3)ccc2S(=O)(=O)N([C@@H](C)CO)C[C@H]1C	16	102*	-1	91	81	-8	19
COc1ccc(NC(=O)N(C)C[C@H]2Oc3ccc(NC(=O)Nc4c(C)noc4C)cc3CC(=O)N([C@@H](C)CO)C[C@H]2C)cc1	36	-1	0	.	.	.	.
O=S(=O)(c1ccccc1F)N1CCCCN2[C@H](CO)[C@@H](c3ccc(-c4cccnc4)cc3)[C@@H]2C1	31	94	-20	.	.	.	.
COCC#Cc1ccc2c(c1)O[C@@H](CN(C)Cc1ccccc1)[C@H](C)CN([C@@H](C)CO)S2(=O)=O	-70	101*	6	85	64	52*	99*
C[C@@H]1CN([C@H](C)CO)C(=O)c2cc(C#CCN(C)C)cnc2O[C@H]1CN(C)Cc1cccc(F)c1	8	-31	-1	.	.	.	.
COc1ccc(-c2ccc3c(c2)[C@H]2[C@H](CCN2S(=O)(=O)C2=NC(C)C=N2)[C@@H](CO)N3C)cc1 (stereo partly drawn)	15	101*	-5	104*	106*	-16	-26
CCCC(=O)Nc1ccc2c(c1)C(=O)N(C)[C@@H]1CC[C@@H](CC(=O)NCC3CC3)O[C@H]1CO2	8	10	-5	.	.	.	.
COc1cccc(S(=O)(=O)N[C@H]2CC[C@H](CCn3cc(-c4ccccc4OC)nn3)O[C@@H]2CO)c1	-5	?	1	24	-6	10	32
COCC(=O)N1C[C@@H](C)[C@H](OC)CN(C)C(=O)c2cc(NC(=O)Nc3cccc(F)c3)ccc2OC[C@H]1C	5	13	.	.	.	.	.
C[C@H](CO)N1C[C@H](C)[C@H](CN(C)C(=O)Nc2ccccc2)Oc2c(NS(=O)(=O)c3ccc(Cl)cc3)cccc2C1=O	-7	57	5	.	.	.	.
C[C@H]1CN([C@@H](C)CO)C(=O)Cc2cc(NC(=O)CCCCCC(=O)Nc3ccccc3N)ccc2O[C@@H]1CN(C)C(=O)Nc1ccc(F)cc1	6	.	-3	.	.	.	.
O=C(O)C[C@H]1C[C@H]2c3cc(NS(=O)(=O)c4ccc(F)cc4)ccc3O[C@H]2[C@H](CO)O1	-8	.	-6	.	.	.	.
CC(C)CC#Cc1ccc2c(c1)O[C@H](CN(C)C(=O)NC1CCCC1)[C@@H](C)CN([C@@H](C)CO)S2(=O)=O	3	125*	0	103*	81	6	103*
Cc1noc(C)c1NC(=O)N(C)C[C@H]1Oc2c(NC(=O)CCCCCC(=O)Nc3ccccc3N)cccc2C(=O)N([C@H](C)CO)C[C@@H]1C	42	.	-2	.	.	.	.
